The record followed here is publication PMC7862700, “An all-to-all approach to the identification of sequence-specific readers for epigenetic DNA modifications on cytosine”.

Holding throughout (test): DAPPL (digital affinity profiling via proximity ligation, sequencing); 10 mM Tris-HCl pH 7.5, 50 mM NaCl, 1 mM DTT, 4% glycerol, room temperature, 30 min; GST-TFs on glutathione beads, 16-mer random dsDNA library, 0.1% formaldehyde crosslink after washing; high values mean tight binding
Common to all, as to conditions: protein: recombinant; tags: N-terminal GST; dsDNA, one strand shown

Test [1] concerns the target T1, ELK1 (Homo sapiens, UniProt P19419 1-428).
T1 sequence: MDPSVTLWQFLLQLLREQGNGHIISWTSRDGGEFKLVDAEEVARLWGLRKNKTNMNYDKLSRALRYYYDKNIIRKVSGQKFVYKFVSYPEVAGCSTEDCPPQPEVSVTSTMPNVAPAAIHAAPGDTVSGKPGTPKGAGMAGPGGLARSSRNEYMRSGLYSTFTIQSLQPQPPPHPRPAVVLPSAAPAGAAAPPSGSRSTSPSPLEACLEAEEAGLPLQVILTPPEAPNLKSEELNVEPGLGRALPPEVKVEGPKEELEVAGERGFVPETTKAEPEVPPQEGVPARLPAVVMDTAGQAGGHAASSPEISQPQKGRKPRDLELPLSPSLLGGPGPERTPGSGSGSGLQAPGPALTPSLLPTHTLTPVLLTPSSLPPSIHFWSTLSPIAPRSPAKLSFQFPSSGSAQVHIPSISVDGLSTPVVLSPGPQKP
The essentials:
(§1)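 Each value of binding signal is a hexamer's read frequency for a factor divided by the same hexamer's frequency in the tag-only sample. Barcoded, bead-captured GST fusions of human transcription factors made in yeast were pooled with that sample and incubated with 200 nmole of a random double-stranded 16-mer DNA library in Tris/NaCl/DTT/glycerol buffer at room temperature for 30 min. Washing, 0.1% formaldehyde crosslinking, proximity ligation, PCR and Illumina NextSeq500 sequencing followed.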

Test [2] concerns the target T2, GABPA (Homo sapiens, UniProt Q06546 1-454).
T2 sequence: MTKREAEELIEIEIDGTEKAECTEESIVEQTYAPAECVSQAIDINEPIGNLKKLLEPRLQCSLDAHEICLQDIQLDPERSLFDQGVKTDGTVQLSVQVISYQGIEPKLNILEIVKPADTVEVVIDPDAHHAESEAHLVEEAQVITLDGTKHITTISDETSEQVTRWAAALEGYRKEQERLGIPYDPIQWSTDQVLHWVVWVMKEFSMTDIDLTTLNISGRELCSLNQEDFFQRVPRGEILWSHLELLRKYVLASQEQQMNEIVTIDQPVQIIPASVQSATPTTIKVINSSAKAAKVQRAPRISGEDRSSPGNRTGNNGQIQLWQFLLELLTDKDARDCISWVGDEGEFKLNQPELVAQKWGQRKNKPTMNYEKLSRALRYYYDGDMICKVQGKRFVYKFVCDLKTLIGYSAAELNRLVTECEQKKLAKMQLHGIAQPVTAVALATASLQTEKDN
The essentials: as §1

For test [3], the target named is T3, ERG (Homo sapiens, UniProt P11308 1-479).
T3 sequence: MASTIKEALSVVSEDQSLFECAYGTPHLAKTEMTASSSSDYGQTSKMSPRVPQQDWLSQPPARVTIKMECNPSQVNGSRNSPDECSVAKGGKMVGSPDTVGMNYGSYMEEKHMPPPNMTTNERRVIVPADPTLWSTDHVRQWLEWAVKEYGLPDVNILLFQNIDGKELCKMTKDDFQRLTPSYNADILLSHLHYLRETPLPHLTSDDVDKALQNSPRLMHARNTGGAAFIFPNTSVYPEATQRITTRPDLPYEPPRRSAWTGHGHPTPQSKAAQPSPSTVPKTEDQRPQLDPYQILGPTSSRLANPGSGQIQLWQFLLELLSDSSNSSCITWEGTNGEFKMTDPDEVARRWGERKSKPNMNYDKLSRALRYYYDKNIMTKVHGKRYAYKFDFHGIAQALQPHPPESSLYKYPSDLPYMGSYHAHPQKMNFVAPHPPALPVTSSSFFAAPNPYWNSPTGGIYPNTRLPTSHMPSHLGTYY
The essentials: as §1

Test [4] deals with ELF1 (Homo sapiens, UniProt P32519 1-619). The essentials: as §1
ELF1, sequence (P32519 whole entry): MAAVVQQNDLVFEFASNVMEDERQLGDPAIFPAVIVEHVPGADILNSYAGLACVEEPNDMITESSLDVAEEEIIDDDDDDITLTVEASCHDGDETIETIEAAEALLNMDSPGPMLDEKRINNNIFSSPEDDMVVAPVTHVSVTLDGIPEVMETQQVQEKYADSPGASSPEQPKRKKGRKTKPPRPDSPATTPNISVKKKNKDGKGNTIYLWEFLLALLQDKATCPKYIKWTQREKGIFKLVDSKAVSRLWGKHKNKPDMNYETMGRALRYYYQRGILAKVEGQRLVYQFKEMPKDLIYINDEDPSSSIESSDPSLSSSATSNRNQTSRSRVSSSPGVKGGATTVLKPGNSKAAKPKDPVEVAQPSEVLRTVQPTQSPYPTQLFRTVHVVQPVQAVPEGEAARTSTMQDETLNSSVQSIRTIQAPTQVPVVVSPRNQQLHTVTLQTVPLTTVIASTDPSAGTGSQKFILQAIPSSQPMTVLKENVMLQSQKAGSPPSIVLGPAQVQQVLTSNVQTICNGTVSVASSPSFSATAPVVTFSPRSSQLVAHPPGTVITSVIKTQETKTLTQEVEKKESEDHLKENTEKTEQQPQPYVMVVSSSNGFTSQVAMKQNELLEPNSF
In test [5] the target is T4, EHF (Homo sapiens, UniProt Q9NZC4 1-300).
T4 sequence: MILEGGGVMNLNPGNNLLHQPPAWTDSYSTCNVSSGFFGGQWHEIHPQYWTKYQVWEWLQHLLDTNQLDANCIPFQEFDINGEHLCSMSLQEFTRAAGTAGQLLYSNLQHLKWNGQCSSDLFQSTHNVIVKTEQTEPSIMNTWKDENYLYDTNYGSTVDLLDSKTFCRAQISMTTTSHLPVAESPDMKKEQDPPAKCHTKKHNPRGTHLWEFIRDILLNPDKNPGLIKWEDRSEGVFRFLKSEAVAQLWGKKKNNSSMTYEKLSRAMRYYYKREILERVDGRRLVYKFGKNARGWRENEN
The essentials: as §1

For test [6], the target named is SPIB (Homo sapiens, UniProt Q01892 1-262). In short, it runs like this: as §1
SPIB, sequence (Q01892 whole entry): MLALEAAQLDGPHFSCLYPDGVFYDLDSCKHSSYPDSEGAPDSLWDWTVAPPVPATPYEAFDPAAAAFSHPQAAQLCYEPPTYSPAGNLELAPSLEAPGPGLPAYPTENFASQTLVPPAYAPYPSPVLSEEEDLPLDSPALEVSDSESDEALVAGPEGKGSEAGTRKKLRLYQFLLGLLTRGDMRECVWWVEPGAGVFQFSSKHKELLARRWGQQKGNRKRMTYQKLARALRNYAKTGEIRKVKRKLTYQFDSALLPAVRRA
Test [7] has as its target T5, SPIC (Homo sapiens, UniProt Q8N5J4 1-248).
T5 sequence: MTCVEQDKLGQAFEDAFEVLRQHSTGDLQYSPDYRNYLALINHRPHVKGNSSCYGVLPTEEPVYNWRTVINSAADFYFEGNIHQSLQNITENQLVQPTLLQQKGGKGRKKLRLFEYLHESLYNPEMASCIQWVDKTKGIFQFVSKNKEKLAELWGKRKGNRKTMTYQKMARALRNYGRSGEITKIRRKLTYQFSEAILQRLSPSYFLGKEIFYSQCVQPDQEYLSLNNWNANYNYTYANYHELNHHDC
In short, it runs like this:
as §1

The target of test [8] is ELF4 (Homo sapiens, UniProt Q99607 1-663). In short, it runs like this: as §1
ELF4, sequence (Q99607 whole entry): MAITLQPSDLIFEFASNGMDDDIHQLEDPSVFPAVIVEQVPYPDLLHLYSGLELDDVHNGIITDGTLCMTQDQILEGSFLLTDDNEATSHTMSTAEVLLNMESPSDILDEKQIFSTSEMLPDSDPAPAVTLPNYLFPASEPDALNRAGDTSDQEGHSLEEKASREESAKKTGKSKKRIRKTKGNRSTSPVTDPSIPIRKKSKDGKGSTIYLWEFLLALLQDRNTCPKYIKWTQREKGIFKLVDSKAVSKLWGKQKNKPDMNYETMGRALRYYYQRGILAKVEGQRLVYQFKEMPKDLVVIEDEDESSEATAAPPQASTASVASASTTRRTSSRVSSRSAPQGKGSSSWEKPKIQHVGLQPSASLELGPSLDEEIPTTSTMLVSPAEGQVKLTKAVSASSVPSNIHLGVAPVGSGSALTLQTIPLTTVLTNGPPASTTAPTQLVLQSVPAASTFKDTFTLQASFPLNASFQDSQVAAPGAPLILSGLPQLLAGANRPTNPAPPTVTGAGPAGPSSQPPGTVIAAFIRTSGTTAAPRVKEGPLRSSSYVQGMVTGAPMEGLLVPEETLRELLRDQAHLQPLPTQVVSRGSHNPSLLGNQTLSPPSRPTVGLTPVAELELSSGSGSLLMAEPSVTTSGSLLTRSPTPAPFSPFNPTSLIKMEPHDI
Test [9] has as its target T6, ELK4 (Homo sapiens, UniProt P28324-2 1-405).
T6 sequence: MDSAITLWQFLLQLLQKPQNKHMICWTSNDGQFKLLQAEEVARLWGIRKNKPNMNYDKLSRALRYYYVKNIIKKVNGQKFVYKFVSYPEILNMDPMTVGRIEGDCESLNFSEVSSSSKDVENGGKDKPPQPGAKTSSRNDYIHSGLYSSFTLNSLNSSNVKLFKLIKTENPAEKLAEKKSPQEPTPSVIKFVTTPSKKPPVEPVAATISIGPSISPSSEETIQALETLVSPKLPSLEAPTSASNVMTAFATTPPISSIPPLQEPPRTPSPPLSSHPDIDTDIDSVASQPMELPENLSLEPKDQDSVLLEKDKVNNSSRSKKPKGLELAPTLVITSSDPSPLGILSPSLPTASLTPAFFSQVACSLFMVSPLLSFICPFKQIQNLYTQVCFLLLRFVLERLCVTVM
The essentials:
as §1

In test [10] the target is T7, ELF3 (Homo sapiens, UniProt P78545 1-371).
T7 sequence: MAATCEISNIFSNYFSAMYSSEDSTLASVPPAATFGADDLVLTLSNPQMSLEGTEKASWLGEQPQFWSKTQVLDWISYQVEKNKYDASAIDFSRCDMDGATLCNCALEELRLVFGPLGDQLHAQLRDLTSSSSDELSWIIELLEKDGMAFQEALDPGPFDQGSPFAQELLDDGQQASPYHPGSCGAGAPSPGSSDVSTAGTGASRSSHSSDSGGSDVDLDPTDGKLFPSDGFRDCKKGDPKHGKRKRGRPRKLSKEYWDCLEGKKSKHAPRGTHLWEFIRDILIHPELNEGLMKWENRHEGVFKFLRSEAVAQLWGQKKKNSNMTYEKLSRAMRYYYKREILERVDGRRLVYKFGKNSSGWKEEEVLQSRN
In short, it runs like this: as §1

For test [11], the target named is ETV1 (Homo sapiens, UniProt P50549 1-477). The essentials:
as §1

In test [12] the target is T8, ERF (Homo sapiens, UniProt P50548 1-548).
T8 sequence: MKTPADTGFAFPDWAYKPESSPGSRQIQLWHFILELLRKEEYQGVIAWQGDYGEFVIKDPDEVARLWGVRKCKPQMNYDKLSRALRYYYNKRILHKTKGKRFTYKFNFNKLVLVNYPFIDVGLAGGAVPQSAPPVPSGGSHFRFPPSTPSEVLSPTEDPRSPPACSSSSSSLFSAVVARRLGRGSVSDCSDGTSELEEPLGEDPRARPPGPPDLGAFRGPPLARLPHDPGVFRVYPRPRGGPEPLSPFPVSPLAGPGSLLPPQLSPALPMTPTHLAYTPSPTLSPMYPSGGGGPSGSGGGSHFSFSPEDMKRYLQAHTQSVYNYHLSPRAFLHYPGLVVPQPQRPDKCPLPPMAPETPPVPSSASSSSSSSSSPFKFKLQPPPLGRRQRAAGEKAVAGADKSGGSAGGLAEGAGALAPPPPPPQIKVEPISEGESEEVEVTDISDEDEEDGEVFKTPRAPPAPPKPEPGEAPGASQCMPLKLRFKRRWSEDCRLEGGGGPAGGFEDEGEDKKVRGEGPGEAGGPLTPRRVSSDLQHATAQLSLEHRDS
The essentials: as §1

The target in test [13] is T9, ETV3L (Homo sapiens, UniProt Q6ZN32 1-361).
T9 sequence: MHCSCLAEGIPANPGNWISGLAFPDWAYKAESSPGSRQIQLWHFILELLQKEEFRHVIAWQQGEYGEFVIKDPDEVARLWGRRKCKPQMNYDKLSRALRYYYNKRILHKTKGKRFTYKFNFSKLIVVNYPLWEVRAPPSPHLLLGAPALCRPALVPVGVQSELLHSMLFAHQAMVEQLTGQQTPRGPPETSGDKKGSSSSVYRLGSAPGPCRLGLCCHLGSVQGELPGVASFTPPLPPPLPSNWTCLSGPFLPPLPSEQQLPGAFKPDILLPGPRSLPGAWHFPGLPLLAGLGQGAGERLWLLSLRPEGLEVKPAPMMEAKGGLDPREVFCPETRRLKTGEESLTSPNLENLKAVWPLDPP
The essentials:
as §1

Test [14] concerns the target T10, ETS2 (Homo sapiens, UniProt P15036 1-469).
T10 sequence: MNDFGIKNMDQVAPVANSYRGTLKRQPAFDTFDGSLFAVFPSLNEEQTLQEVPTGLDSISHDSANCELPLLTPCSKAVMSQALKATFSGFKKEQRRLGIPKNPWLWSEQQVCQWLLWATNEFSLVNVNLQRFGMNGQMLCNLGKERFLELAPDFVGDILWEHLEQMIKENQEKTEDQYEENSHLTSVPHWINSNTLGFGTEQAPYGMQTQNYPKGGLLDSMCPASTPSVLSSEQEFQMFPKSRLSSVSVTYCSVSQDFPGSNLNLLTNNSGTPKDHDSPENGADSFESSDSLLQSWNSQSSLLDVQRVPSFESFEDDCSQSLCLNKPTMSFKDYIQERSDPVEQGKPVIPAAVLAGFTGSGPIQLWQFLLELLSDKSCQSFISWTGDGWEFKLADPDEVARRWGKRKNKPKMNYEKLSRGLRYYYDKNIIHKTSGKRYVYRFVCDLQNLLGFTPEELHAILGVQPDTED
In short, it runs like this:
as §1

For test [15], the target named is T11, SPDEF (Homo sapiens, UniProt O95238 1-335).
T11 sequence: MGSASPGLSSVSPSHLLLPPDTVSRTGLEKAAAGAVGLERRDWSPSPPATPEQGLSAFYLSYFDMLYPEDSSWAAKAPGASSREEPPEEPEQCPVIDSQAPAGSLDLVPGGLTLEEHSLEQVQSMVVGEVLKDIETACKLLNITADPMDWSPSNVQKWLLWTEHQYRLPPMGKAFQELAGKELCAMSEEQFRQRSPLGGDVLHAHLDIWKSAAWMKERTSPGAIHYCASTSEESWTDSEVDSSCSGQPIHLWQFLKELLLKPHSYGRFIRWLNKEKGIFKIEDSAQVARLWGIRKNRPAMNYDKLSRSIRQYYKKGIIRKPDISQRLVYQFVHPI
The essentials:
as §1

For test [16], the target named is T12, ETV7 (Homo sapiens, UniProt Q9Y603 1-341).
T12 sequence: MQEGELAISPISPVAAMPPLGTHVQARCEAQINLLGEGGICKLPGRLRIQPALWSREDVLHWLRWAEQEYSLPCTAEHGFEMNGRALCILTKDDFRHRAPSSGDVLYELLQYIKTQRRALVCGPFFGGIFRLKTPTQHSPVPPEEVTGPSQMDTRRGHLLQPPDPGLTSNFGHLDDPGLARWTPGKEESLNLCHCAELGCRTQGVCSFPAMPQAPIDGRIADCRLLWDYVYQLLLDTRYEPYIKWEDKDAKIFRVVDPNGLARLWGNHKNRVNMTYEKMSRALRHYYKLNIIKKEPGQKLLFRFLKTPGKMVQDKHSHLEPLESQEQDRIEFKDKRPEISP
The essentials:
as §1

Test [17] deals with T13, ETV3 (Homo sapiens, UniProt P41162-2 1-143).
T13 sequence: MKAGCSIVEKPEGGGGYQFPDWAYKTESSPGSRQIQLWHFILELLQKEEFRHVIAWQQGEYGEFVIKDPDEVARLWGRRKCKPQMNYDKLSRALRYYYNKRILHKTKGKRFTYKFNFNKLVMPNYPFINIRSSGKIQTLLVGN
The essentials:
as §1

Test [18] addresses ETV6 (Homo sapiens, UniProt P41212 1-452). The essentials: as §1

ETV1, sequence (P50549 whole entry): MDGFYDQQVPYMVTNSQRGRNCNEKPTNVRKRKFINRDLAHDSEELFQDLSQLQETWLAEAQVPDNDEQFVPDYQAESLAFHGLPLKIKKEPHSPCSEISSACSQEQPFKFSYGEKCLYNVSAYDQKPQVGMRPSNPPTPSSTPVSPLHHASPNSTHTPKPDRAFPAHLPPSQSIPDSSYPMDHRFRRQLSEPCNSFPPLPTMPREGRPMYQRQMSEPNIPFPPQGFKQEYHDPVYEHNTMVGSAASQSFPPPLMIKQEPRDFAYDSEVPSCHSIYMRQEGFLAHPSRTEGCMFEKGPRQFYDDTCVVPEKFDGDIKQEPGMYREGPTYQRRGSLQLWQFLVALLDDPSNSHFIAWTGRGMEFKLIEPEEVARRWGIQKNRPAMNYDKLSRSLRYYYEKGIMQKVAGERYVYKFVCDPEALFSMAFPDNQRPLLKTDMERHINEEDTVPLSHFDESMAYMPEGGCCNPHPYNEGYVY
ETV6, sequence (P41212 whole entry): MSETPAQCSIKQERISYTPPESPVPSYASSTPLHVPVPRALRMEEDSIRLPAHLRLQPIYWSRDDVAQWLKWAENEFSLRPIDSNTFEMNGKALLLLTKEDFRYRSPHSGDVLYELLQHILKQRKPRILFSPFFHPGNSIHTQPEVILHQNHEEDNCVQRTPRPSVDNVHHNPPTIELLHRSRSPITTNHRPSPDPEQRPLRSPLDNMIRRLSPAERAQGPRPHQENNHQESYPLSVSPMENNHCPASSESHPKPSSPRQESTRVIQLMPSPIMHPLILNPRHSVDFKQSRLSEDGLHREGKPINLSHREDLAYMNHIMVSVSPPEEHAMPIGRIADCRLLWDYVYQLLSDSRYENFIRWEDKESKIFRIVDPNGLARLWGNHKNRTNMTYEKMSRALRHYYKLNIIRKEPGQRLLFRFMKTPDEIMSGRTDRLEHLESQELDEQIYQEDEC

On to TGATTA, for which the binding signal in [1] was 1.17 fold enrichment (6-mer frequency, TF over GST control); in test [2], 1.1 fold enrichment (6-mer frequency, TF over GST control); in test [3] it was 1.02 fold enrichment (6-mer frequency, TF over GST control); in [4], 1.09 fold enrichment (6-mer frequency, TF over GST control); in test [5] it was 1.11 fold enrichment (6-mer frequency, TF over GST control); in [6] it was 1.07 fold enrichment (6-mer frequency, TF over GST control). The binding signal in [7] was 1.17 fold enrichment (6-mer frequency, TF over GST control); in [8] it was 1.07 fold enrichment (6-mer frequency, TF over GST control); in test [9], 1.16 fold enrichment (6-mer frequency, TF over GST control); in [10] it was 1.18 fold enrichment (6-mer frequency, TF over GST control); in [11], 1.09 fold enrichment (6-mer frequency, TF over GST control); in test [12], 1.16 fold enrichment (6-mer frequency, TF over GST control). The binding signal was 1.07 fold enrichment (6-mer frequency, TF over GST control) in test [13]; 1.03 fold enrichment (6-mer frequency, TF over GST control) in test [14]; 1.01 fold enrichment (6-mer frequency, TF over GST control) in test [15]; 1.05 fold enrichment (6-mer frequency, TF over GST control) in test [16]; 1.08 fold enrichment (6-mer frequency, TF over GST control) in test [17]; 1.06 fold enrichment (6-mer frequency, TF over GST control) in test [18].
